Screening results deposited in PubChem BioAssay by National Center for Advancing Translational Sciences (NCATS).
3T3 cytotox – Cytotoxic Profiling in NIH 3T3 Cell Line of Diverse Libraries Using Quantitative High-Throughput Screening. NIH 3T3 viability, CellTiter-Glo ATP luminescence, 48-72 h. Potency, µM (highest dose often 96.7 µM), actives largely listed as inhibitors. hit rate 4.3% among 94,000; note: nearly all actives have a fitted effect of over 55% in size
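Mouse fibroblast NIH 3T3 cells, 400 per well, received compound via pintool and were incubated for 48 or 72 hr prior to CellTiter-Glo ATP luminescence measurement.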
HEK cytotox – Cytotoxic Profiling in HEK 293 Cell Line of Diverse Libraries Using Quantitative High-Throughput Screening | HEK 293 viability, ATP luminescence (CellTiter-Glo), 48-72 h | Potency, µM (highest dose often 115 µM), most hits filed as inhibitors | hit rate 6.6% among 94,000; note: nearly all actives have a fitted effect of over 60% in size
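qHTS cytotoxicity; HEK 293, 250 cells/well; compound pinned; 48 or 72 hr, 37 degree Celsius, 5% CO2, 95% humidity; CellTiter-Glo, 10 min RT; luminescence (ATP).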
hNpr1 antagonist – Natriuretic polypeptide receptor (hNpr1) antagonism - Primary qHTS. Potency, µM (series often up to 46.3 µM), actives largely listed as inhibitors. Atrial natriuretic peptide receptor 1 (Homo sapiens), P16066. HEK293 hNpr1 GloSensor cGMP, ANP-stimulated luminescence. hit rate 1.6% among 76,000; calls by dose curve; note: nearly all actives have a fitted effect of over 60% in size
Target sequence (P16066 whole entry, looked up): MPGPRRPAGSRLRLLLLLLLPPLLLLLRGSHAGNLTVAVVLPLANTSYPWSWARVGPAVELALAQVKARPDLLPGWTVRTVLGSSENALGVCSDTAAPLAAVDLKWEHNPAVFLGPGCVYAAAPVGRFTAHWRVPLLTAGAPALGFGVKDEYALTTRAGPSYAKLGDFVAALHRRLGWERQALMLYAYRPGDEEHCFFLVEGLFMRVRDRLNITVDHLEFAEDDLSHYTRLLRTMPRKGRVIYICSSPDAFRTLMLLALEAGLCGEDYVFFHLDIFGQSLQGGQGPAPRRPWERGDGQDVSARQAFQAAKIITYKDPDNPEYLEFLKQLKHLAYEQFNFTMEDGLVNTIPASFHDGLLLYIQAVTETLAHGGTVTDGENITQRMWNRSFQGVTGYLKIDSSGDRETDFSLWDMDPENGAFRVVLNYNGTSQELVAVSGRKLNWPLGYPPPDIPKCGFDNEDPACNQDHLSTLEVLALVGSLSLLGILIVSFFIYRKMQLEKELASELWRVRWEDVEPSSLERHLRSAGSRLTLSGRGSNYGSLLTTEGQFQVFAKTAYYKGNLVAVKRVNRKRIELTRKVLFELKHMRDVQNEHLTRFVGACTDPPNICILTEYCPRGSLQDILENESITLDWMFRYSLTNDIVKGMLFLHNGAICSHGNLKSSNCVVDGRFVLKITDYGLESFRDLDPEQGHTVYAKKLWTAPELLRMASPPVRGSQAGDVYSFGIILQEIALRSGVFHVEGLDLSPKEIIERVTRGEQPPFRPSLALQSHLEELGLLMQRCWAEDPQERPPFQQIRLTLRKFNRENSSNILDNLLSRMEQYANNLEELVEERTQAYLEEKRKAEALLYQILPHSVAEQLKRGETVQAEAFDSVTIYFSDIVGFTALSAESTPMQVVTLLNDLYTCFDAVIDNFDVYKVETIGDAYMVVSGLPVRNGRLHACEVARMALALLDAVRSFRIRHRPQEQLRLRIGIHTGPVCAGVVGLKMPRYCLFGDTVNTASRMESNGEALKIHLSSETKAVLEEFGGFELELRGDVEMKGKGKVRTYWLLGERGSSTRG
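HEK293 cells stably expressing human Npr1 and cGMP GloSensor pGS-40F, loaded 2 h with 2% GloSensor reagent, given compound 30 min at room temperature. Luminescence read before and 20 min after 0.1 nM hNppA.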
FLuc inh – Firefly luciferase inhibition profiling of diverse chemical library using quantitative high-throughput screening | AID 1347043, 2019 | hit rate 2.5% among 76,000 | purified P. pyralis luciferase, luminescence, biochemical | Potency, µM (series often up to 115 µM), usual class: inhibitors | Luciferin 4-monooxygenase (Photinus pyralis), P08659; note: nearly all actives have a fitted effect of over 65% in size
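Luminescence read by CCD imager after adding enzyme (10nM final) to wells holding compound, titrated in qHTS. Substrates 10uM each D-luciferin and ATP; buffer 50mM Tris acetate pH 7.5, 10mM Mg acetate, Tween-20, BSA.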
Of the large screens only hits and unclear results are named; the others gave an inactive call; ! = not confirmed by another sample. Compounds with a hit are over-represented: about 11% of the library has one in this group of screens. Unless noted, calls come from the whole dose curve; as a rule, active = well fitted curve in the direction sought with a large enough effect; inconclusive = small, poorly fitted or top-dose-only effect, or another doubt; inactive = no such curve, though single readings can be large; an effect the other way counts as inactive or inconclusive.

COc1ccccc1Nc1ccnc(N2CCC(NC(=O)c3ccc(Cl)cc3)CC2)n1	3T3 cytotox 32µM, HEK cytotox 35µM (no result: hNpr1 antagonist, FLuc inh)
C=CCN1C[C@H]2COc3cc(OC)ccc3[C@H]2N(C(=O)CCCCC)CCC1=O	3T3 cytotox inconclusive (no result: hNpr1 antagonist, FLuc inh)
COc1cccc(N2C(=O)NC(=NC3CCCCC3)C23CCN(Cc2ccccc2)C3)c1 (stereo not drawn)	none (no result: hNpr1 antagonist, FLuc inh)
C[C@H]1[C@@H]2[C@@H](O)[C@H]([C@H](C)C(=O)N3CCCC3)CC[C@@]2(C)CC[C@@H]1NC(=O)c1cccc(F)c1	none
c1cc(-c2cc(-c3ccncc3)c3cncn3c2)c2[nH]ncc2c1	none
CCOc1cccc(-c2nc(C(=O)NCc3ccccc3)cs2)c1	3T3 cytotox inconclusive, HEK cytotox inconclusive, hNpr1 antagonist inconclusive
COc1ccc(-c2cc(N3CCC(NC(=O)c4ccc(Cl)s4)CC3)n[nH]2)cc1	3T3 cytotox inconclusive, HEK cytotox 25µM
COc1ccccc1-c1[nH]nc2ncc(-c3ccccc3O)nc12	3T3 cytotox inconclusive, HEK cytotox inconclusive
CC(C)c1nnsc1Cn1ncc(N(C)CCc2ccccc2)cc1=O	3T3 cytotox inconclusive, HEK cytotox 89µM
COc1ccc(-c2nn(-c3ccccc3C)cc2CN(C)Cc2nonc2C)cc1F	3T3 cytotox inconclusive
CCC1Oc2ccc(NC(=O)c3ccc([N+](=O)[O-])cc3)cc2CN(C(C)CC)C1=O (stereo not drawn)	3T3 cytotox inconclusive, HEK cytotox 22.4µM
COc1ccc(C)cc1NC(=O)C1CC(=O)N(c2n[nH]c3cc(Br)ccc23)C1 (stereo not drawn)	3T3 cytotox inconclusive, HEK cytotox 45µM
O=C(C1CCCN1C(=O)Cc1ccccn1)N1CCC(N2Cc3ccccc3C2=O)CC1 (stereo not drawn)	none (no result: hNpr1 antagonist, FLuc inh)
CC(C)(C)c1cc(CC2(NCc3ccc(OC(F)(F)F)cc3)COC2)no1	3T3 cytotox 112µM, HEK cytotox inconclusive
Cc1nc(CCC(=O)NCc2cc(Cl)cc3c(C)c(-c4ccccc4)[nH]c23)n[nH]1	3T3 cytotox inconclusive, HEK cytotox inconclusive, FLuc inh 32µM
FC(F)(F)c1cccc(-c2cc(-c3ccncc3)c3cncn3c2)c1	3T3 cytotox 35µM, HEK cytotox inconclusive
Clc1ccccc1C1(c2ccnc(NC3CCC3)n2)CCNCC1	3T3 cytotox 28µM, HEK cytotox 35µM
CNCC(=O)N1CCC2(CC1)CN(CCOc1ccccc1)C(=O)O2	none
COc1ccc(-n2nc(C)c([C@@H]3C=C[C@@H](NCc4ccccc4)C3)c2C)cc1	3T3 cytotox inconclusive, HEK cytotox 79µM, hNpr1 antagonist inconclusive, FLuc inh 50µM
COC1CN(c2ccc(C)cc2)C12CCN(C(=O)c1ccnn1C)CC2 (stereo not drawn)	none
COc1cccc(-c2cn3cc(C(=O)NCCCc4ccccc4)nc3s2)c1	3T3 cytotox 35µM, HEK cytotox inconclusive (no result: hNpr1 antagonist, FLuc inh)
COc1ccc(CN2Cc3[nH]nc(-c4cnc(OC)nc4)c3CC2=O)cc1	3T3 cytotox 8.91µM
CC1(C)CC(Nc2nccc(-c3cnn(-c4ccccc4)c3)n2)CC(C)(C)N1	3T3 cytotox 20µM, HEK cytotox inconclusive
Clc1ccc(-c2cnc([C@@H]3COCCN3Cc3c[nH]c4ccccc34)[nH]2)s1	3T3 cytotox 79µM, HEK cytotox 71µM, hNpr1 antagonist inconclusive
Cc1ccc(C2NC(=O)N(CC(=O)Nc3ccc(Br)c(C)c3)C3=C2C(=O)OC3)cc1 (stereo not drawn)	3T3 cytotox 35.5µM, HEK cytotox inconclusive, hNpr1 antagonist inconclusive
O=C(Nc1ccc2ncnc(N3CCCCC3)c2c1)c1cc(F)ccc1F	3T3 cytotox inconclusive, HEK cytotox inconclusive
Cc1ccc(C(=O)NC2CCN(c3cc(-c4cccs4)[nH]n3)C2)c(C)c1 (stereo not drawn)	none
CCCN1CCN(C(=O)c2c(C)sc3ccn(CC(C)C)c(=O)c23)CC1	none
CN(Cc1cc(C2CC2)n[nH]1)c1nccc(-c2cccnc2)n1	3T3 cytotox inconclusive, HEK cytotox inconclusive, FLuc inh inconclusive
CCCC(=O)N1CCC(Oc2cnc3c(ccn3-c3cncnc3)c2)CC1	3T3 cytotox 10µM, HEK cytotox inconclusive
COCCN1C(=O)c2ccccc2C(C(=O)Nc2nc3ccccc3s2)C12CCCC2 (stereo not drawn)	none
COc1ccc(-c2cc(N3CCCC(NC(=O)c4cccc(F)c4)C3)n[nH]2)cc1 (stereo not drawn)	3T3 cytotox inconclusive, HEK cytotox inconclusive, FLuc inh inconclusive
Cc1ccccc1-c1[nH]nc2ncc(-c3cccc(F)c3)nc12	3T3 cytotox inconclusive, HEK cytotox 63.1µM, FLuc inh 20µM
O=C(c1nc2cccnc2n(C2CC2)c1=O)N1CCC(c2ccccc2)CC1	none (no result: hNpr1 antagonist, FLuc inh)
COc1ccc(Nc2ccc3c(n2)CN(Cc2ccc(C(F)(F)F)cc2)C(=O)CO3)cn1	3T3 cytotox inconclusive, HEK cytotox inconclusive
COc1cc(CNC(=O)[C@@H]2C[C@@H](c3cccc(C(F)(F)F)c3)N(C)C2)cc(OC)c1	3T3 cytotox inconclusive, HEK cytotox inconclusive
Cn1ncc2c(C(=O)N3CCN(c4ncccn4)CC3)cc(-c3ccc(Cl)nc3)nc21	3T3 cytotox 35µM!, HEK cytotox inconclusive (no result: hNpr1 antagonist, FLuc inh)
O=C(NCC(F)F)C1CCN(c2nccc(Nc3ccccc3F)n2)CC1	HEK cytotox inconclusive (no result: hNpr1 antagonist, FLuc inh)
OCC1CN(c2ncccn2)CC12CCN(Cc1cccc3[nH]ccc13)CC2 (stereo not drawn)	3T3 cytotox inconclusive, HEK cytotox 79µM
CC1=C[C@@H](CN2C(=O)C(C)=C(C)C2=O)[C@H](C(C)C)C[C@H]1Cc1nc2ccc(C)cc2[nH]1	3T3 cytotox 28.2µM, HEK cytotox 22.4µM, hNpr1 antagonist inconclusive
Cc1cc(C)c(CNC(=O)c2cc(-c3cccc4[nH]ccc34)cc3ncn(C)c23)c(=O)[nH]1	3T3 cytotox inconclusive, HEK cytotox inconclusive
Cc1cn2nnc(C(=O)N3CCC(C(=O)Nc4cccc(C(C)C)c4)CC3)c2c(=O)[nH]1	none
CC1=C[C@@H](CNC(=O)c2cnccn2)[C@H](C(C)C)C[C@H]1Cc1nc2ccc(F)cc2[nH]1	3T3 cytotox 112µM, HEK cytotox 71µM, hNpr1 antagonist inconclusive
Clc1ccc(-c2cnc([C@@H]3COCCN3CC3CC3)[nH]2)s1	3T3 cytotox inconclusive, HEK cytotox 89µM
Cc1cccc(N2CCN(C(=O)c3noc(-c4ccc[nH]c4=O)n3)CC2)c1C	3T3 cytotox inconclusive, HEK cytotox inconclusive
COc1ccc(C(=O)N2CCCC3(CN[S+](=O)([O-])c4cccnc4N3)C2)cc1 (stereo not drawn)	none (no result: hNpr1 antagonist, FLuc inh)
COc1ccc(CC(=O)NC2CCCc3c2[nH]c2c(Cl)cccc32)cc1OC (stereo not drawn)	3T3 cytotox 13µM, HEK cytotox 28µM, hNpr1 antagonist inconclusive
CCOC(=O)[C@H]1[C@@H](O)C(=O)N(Cc2ccccc2)C12CCN(C(=O)C1CCCCC1)CC2	3T3 cytotox inconclusive (no result: hNpr1 antagonist, FLuc inh)
Cc1cc(C)c(CNC(=O)c2nc(-c3cncnc3)cc3c2ccn3C(C)C)c(=O)[nH]1	3T3 cytotox inconclusive, HEK cytotox inconclusive
